The text below walks through data of PubChem BioAssay (Tox21).

Inconclusive results are not listed. A number with no mark means an inactive call. The call rests on the fitted dose curve.
On the % scale 0 is the no-effect control and ±100 the full control effect.

The test can be described thus: qHTS assay to identify small molecule agonists of the endoplasmic reticulum stress response signaling pathway - cell viability counter screen (AID 1159517). Further: nearly all actives have a fitted effect of over 50% in size. The note with it: ESRE-bla HeLa viability, CellTiter-Glo luminescence, 5 h; series mostly up to 61 µM; activity change, negative = cytotoxicity: at the top concentration. An excerpt:
U.S. Tox21 Program National Center for Advancing Translational Sciences [NCATS] NIH Chemical Genomics Center [NCGC] U.S. Environmental Protection Agency [EPA] National Institutes of Environmental Health Sciences [NIEHS] National Toxicology Program [NTP] U.S. Food and Drug Administration [FDA] Tox21 Assay Overview: Endoplasmic Reticulum (ER) plays an important role in cellular signaling, protein folding/maturation, stress response, lipid biosynthesis, calcium storage and release etc. Under stress conditions, proteins in ER misfold or unfold, and leading to the expression of ER stress responsive genes. ER stress has been associated with a variety of pathophysiological conditions such as cancer, inflammation, neurodegenerative diseases, diabetes, ischemic heart disease etc. To identify the compounds that induce ER stress response, an ER stress reporter cell line, CellSensor ESRE-bla HeLa (Life Technologies, Carlsbad, CA) containing a beta-lactamase reporter gene under control of the Endoplasmic reticulum Stress Response Element (ESRE) was used to screen Tox21 10K compound library. The cytotoxicity of the Tox21 compound library against the ESRE-bla HeLa cell line was tested in parallel by measuring cell viability using the CellTiter-Glo assay in the same wells.
Tox21 Assay Protocol Summary: ESRE-bla HeLa cells were dispensed at 1,500 cells/6 uL of assay medium per well into black wall/clear-bottom 1536-well plates using a Multidrop Combi (ThermoFisher Scientific, Waltham, MA) dispenser. After the assay plates were incubated at 37 C and 5% CO2 for an overnight, 23 nL of compounds dissolved in DMSO, positive controls or DMSO only was transferred to the assay plate by a Pintool station (Kalypsys, San Diego, CA). The assay plates were incubated at 37 C and 5% CO2 for 5 hr. One uL of LiveBLAzer B/G FRET substrate (Life Technologies) was added using a FRD (Flying Reagent Dispenser, Aurora Discovery, San Diego, CA) and the plates were incubated at room temperature for 2 hr. Fluorescence intensity (405 nm excitation, 460 nm and 530 nm emissions) was measured using an Envision plate reader (PerkinElmer, Shelton, CT). For cytotoxicity, 4 ul/well of CellTiter-Glo reagent was added into the assay plates using an FRD. After 30 min incubation at room temperature, the luminescence intensity was measured using a ViewLux plate reader (PerkinElmer).
For the compound `OCc1ccccn1`, the “activity change, negative = cytotoxicity” value is -2.78%.

For the compound `CC/C=C\C#N`, the “activity change, negative = cytotoxicity” value was 1.8%.

As to `CCCCCOC(=O)Nc1nc(=O)n([C@@H]2O[C@H](C)[C@@H](O)[C@H]2O)cc1F`, the “activity change, negative = cytotoxicity” value is -0.0335%.

With `Nc1nc2c(ncn2CCC(CO)CO)c(=O)[nH]1`, the “activity change, negative = cytotoxicity” value is -5.77%.

In the case of `NS(=O)(=O)c1cc(C2(O)NC(=O)c3ccccc32)ccc1Cl` (stereo not given), the “activity change, negative = cytotoxicity” value is 8.37%.

With `CCN(CC)S(=O)(=O)c1ccc(C(=O)O)cc1`, the “activity change, negative = cytotoxicity” value was -29.1%.

For `CCO[Si](C)(OCC)OCC`, the “activity change, negative = cytotoxicity” value was 1.64%.

In the case of `CCN1CCCC(OC(=O)C(c2ccccc2)c2ccccc2)C1` (stereo not given), the “activity change, negative = cytotoxicity” value is 10.3%.

Take `O=c1[nH]c(=O)n([C@H]2O[C@H](CO)[C@@H](O)[C@@H]2O)cc1/C=C\Br`: the “activity change, negative = cytotoxicity” value was 4.96%.

Consider `COc1cc(C)cc(O)c1`, for which the “activity change, negative = cytotoxicity” value is 28.2%.

Turning to `CCCC(=O)O[C@]1(C(=O)CCl)[C@@H](C)C[C@H]2[C@@H]3CCC4=CC(=O)C=C[C@]4(C)[C@@]3(F)C(=O)C[C@@]21C`, the “activity change, negative = cytotoxicity” value was 22.6%.

For `Nc1[nH]c(=O)ncc1F`, the “activity change, negative = cytotoxicity” value was -9.49%.

For `Nc1ncnc2c1ncn2Cc1c(F)cccc1Cl`, the “activity change, negative = cytotoxicity” value is -0.12%.

In the case of `C(=C(c1ccccc1)c1ccccc1)c1ccccc1`, the “activity change, negative = cytotoxicity” value is -13.6%.

Turning to `CO[Si](CCCNCCC[Si](OC)(OC)OC)(OC)OC`, the “activity change, negative = cytotoxicity” value is -2.84%.

In the case of `CCCc1ccc(N)cc1`, the “activity change, negative = cytotoxicity” value was 7.6%.

For `[O-][N+](=Nc1ccccc1)c1ccccc1`, the “activity change, negative = cytotoxicity” value was 3.04%.

Regarding `CC(C)CCOC(=O)CC(C)C`, the “activity change, negative = cytotoxicity” value is 10.2%.

`NC(=O)c1c(Cl)cccc1Cl`: the “activity change, negative = cytotoxicity” value is -6.39%.

On to `CCCCc1ccc(N)cc1`, for which the “activity change, negative = cytotoxicity” value was -4.67%.

Turning to `c1ccc(CCCc2ccccn2)cc1`, the “activity change, negative = cytotoxicity” value is 17.5%.

With `O=C(O)Cc1cc(I)c(Oc2cc(I)c(O)c(I)c2)c(I)c1`, the “activity change, negative = cytotoxicity” value was 6.47%.

On to `CN(C)N=Nc1ccccc1`, for which the “activity change, negative = cytotoxicity” value was -6.5%.

Take `CC(C)=CCC/C(C)=C/C(=O)O`: the “activity change, negative = cytotoxicity” value is -5.45%.

On to `O=Cc1ccccc1[N+](=O)[O-]`, for which the “activity change, negative = cytotoxicity” value was 2.06%.

Consider `CC/C=C\CCCCO`, for which the “activity change, negative = cytotoxicity” value is 5.67%.

Regarding `CO[Si](OC)(OC)OC`, the “activity change, negative = cytotoxicity” value is -4.11%.

For the compound `CC(C)c1cccc(C(C)C)c1N`, the “activity change, negative = cytotoxicity” value is 0.0467%.

Consider `CCCCCCCCCCC1CO1` (stereo not given), for which the “activity change, negative = cytotoxicity” value is 8.25%.

As for `CCC(=O)c1cccc(Cl)c1`, the “activity change, negative = cytotoxicity” value is -4.88% [at 78.8 µM].

For `C=CCOCC(O)CS(=O)(=O)O` (stereo not given), the “activity change, negative = cytotoxicity” value was 1.42% [at 78.8 µM].

Turning to `NC(=O)CCCCC1CCSS1` (stereo not given), the “activity change, negative = cytotoxicity” value is 8.12%.

Regarding `CCCCc1ccc2cccc(S(=O)(=O)O)c2c1`, the “activity change, negative = cytotoxicity” value was 3.11%.

With `O=c1[nH]c2ccccc2c(=O)n1CCCl`, the “activity change, negative = cytotoxicity” value is -10.4%.

Regarding `CC(C)(C)C(=O)/C=C/c1ccc(Cl)cc1`, the “activity change, negative = cytotoxicity” value was -1.97%.

Take `CCOC(=O)[C@H](CCc1ccccc1)N[C@@H](C)C(=O)N1CCC[C@H]1C(=O)O`: the “activity change, negative = cytotoxicity” value was -1.38%.

Consider `NCCNC(=O)c1ccc(Cl)cn1`, for which the “activity change, negative = cytotoxicity” value is 0.254%.

Consider `Nc1ccn(C2CO[C@H](CO)O2)c(=O)n1` (stereo not given in full), for which the “activity change, negative = cytotoxicity” value was 0.503%.

Take `CCN1CCCC1CNC(=O)c1cc(S(N)(=O)=O)ccc1OC` (stereo not given): the “activity change, negative = cytotoxicity” value was 2.5%.

As to `CC(C)COC(=O)C(C)C`, the “activity change, negative = cytotoxicity” value is -2.7%.
